Measured values taken from PubChem BioAssay (NCI).
About 83,000 compounds went through this panel and 20% of them were active in at least one assay; those are over-represented in the sample as a whole.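 Assay: single dose, 48 h. Readout: percent growth (0 = no net growth; negative = cell death). Active: <10.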 Activity calls are given as the source filed them.

What was measured:
Assay in all cases: NCI-60 one-dose screen, 48 h (100 = growth as untreated, 0 = no growth, -100 = all killed)
Conditions in all cases: 10 µM unless noted
[1] = system: NCI/ADR-RES ovarian
[2] = system: T-47D breast
[3] = system: BT-549 breast
[4] = system: MDA-MB-435 melanoma
[5] = system: SW-620 colon
[6] = system: MCF7 breast
[7] = system: HCT-116 colon
[8] = system: HCC-2998 colon
[9] = system: KM12 colon

Measured: growth

Fc1ccc2c(c1)c(-c1nc(-c3c[nH]c4ncccc34)cs1)cn2CCN1CCOCC1
inactive: [1] 33.6% | [3] 49.6% | [4] 21.5% | [5] 62.9% | [6] 29.7% | [7] 52.6% | [8] 92.9%
active: [2] 7.41%

COC(=O)[C@@H](C)C[C@H](Cc1ccccc1)NC(=O)c1csc([C@@H](C[C@H](C(C)C)N(C)C(=O)C2(NC(=O)[C@H]3CCCCN3C)CC2)OC(C)=O)n1
active: [4] -28.8% | [7] 0.459% | [8] -2.95%
inactive: [1] 61.8% | [2] 51.5% | [3] 12.8% | [5] 22.2% | [6] 18.9%

O=C(O)c1c(Cl)n(Cc2ccc(O)cc2)c2ccc(O)cc12
inactive: [1] 118% | [2] 118% | [3] 99.4% | [4] 87% | [5] 101% | [6] 101% | [7] 95% | [8] 119%

COc1ccc(N(CC(=O)NCCC[Te]c2ccccc2)C(=O)CNC(=O)OC(C)(C)C)cc1
active: [1] 1.78% | [3] -47.8% | [6] 8.66% | [7] -3.11%
inactive: [2] 109% | [4] 59.4% | [5] 53.1% | [8] 43.3%

Cn1cc(-c2csc(-c3cn(CCN4CCOCC4)c4ccc(F)cc34)n2)c2cccnc21
inactive: [3] 10.8% | [4] 32.2% | [5] 44.9% | [7] 36.9% | [8] 86.7%
active: [1] 5.84% | [2] -17.7% | [6] 8.93%

CC(=O)[C@H]1CC[C@H]2[C@@H]3CC[C@H]4C[C@H](N)CC[C@]4(C)[C@H]3CC[C@]12C
inactive: [1] 89.4% | [2] 91% | [3] 70.5% | [4] 65.1% | [5] 72.2% | [6] 70.6% | [7] 40.6% | [8] 92.8% | [9] 80.2%

[Cl][Hg][n]1c(-c2ccco2)nc2ccccc21
inactive: [1] 98.6% | [2] 94.6% | [3] 99.2% | [4] 95.7% | [5] 80.9% | [6] 74.9% | [7] 99.7% | [8] 116%

O=C(Nc1ccc(O)cc1)C(Cl)(Cl)Cl
inactive: [1] 99.4% | [2] 89.5% | [3] 91.2% | [4] 103% | [5] 110% | [6] 99.1% | [7] 103%

COc1cc(/C=N/C2=C(C#N)C(c3ccco3)c3c(c4cc(C)ccc4oc3=O)O2)cc(OC)c1OC (configuration not stated)
inactive: [1] 96.3% | [2] 88.2% | [3] 91.1% | [4] 26.1% | [5] 81.7% | [6] 70.1% | [7] 84.9% | [8] 109%

C=C1C(=O)O[C@H]2[C@H]1CC/C(COC(=O)C(=O)c1cn(Cc3ccccc3)c3ccccc13)=C\CC[C@@]1(C)O[C@@H]21
active: [1] -1.18% | [2] -7.91% | [3] -77.4% | [4] -76.6% | [5] -84.8% | [6] -68.7% | [7] -81.5% | [8] -85.4%

COC(=O)[C@@H](C)C[C@H](Cc1ccccc1)NC(=O)c1csc([C@@H](C[C@H](C(C)C)N(C)C(=O)C2(NC(=O)[C@H]3CCCCN3C)CCC2)OC(C)=O)n1
inactive: [1] 46.5% | [2] 50.1% | [3] 11.6% | [5] 23% | [6] 21.9% | [8] 12.4%
active: [4] -25.3% | [7] 3.39%

Fc1c[c-]c(-c2ccccn2)c(F)c1.[CH3-].[Pt+2].c1ccc([PH+](c2ccccc2)c2ccccn2)cc1
inactive: [1] 32.1% | [8] 20.2%
active: [2] -7.66% | [3] -1.42% | [4] -50.5% | [5] -11.6% | [6] -16.3% | [7] -43.8%

ClCCN(CCCl)c1ccc(OCc2ccccc2)cc1
inactive: [1] 56.7% | [2] 68.4% | [3] 42.7% | [4] 75% | [5] 60.9% | [6] 31.7% | [7] 55.9% | [8] 89.1% | [9] 90.5%

CC(C)(C)C(=O)OCOP(=O)(NCc1ccccc1)C1CCCN(O)C1=O (configuration not stated)
active: [7] 7%
inactive: [1] 13.5% | [2] 23.3% | [3] 28% | [4] 39.4% | [5] 30.1% | [6] 19.3% | [8] 24.7%

CN1CCC(O)(c2ccc(F)cc2)C(C(=O)c2ccc(F)cc2)C1 (configuration not stated)
inactive: [1] 103% | [2] 94.7% | [3] 96% | [4] 110% | [5] 99% | [6] 85.3% | [7] 101% | [8] 101%

Nc1cc2nc3ccccc3nc2cc1N
inactive: [1] 94.8% | [2] 52.7% | [3] 94% | [4] 109% | [5] 98% | [6] 23.5% | [7] 74.9% | [8] 96.8%

NC(=S)c1cn(C2OC(CO)C(O)C2O)c2ncnc(N)c12 (configuration not stated)
active: [1] -25.8% | [2] -16.9% | [3] -43.1% | [4] -40.5% | [5] -27.6% | [6] 2.36% | [7] -16.3% | [8] -44.8%

CCOC(=O)[C@@H](C)C[C@H](Cc1ccccc1)NC(=O)c1csc([C@@H](C[C@H](C(C)C)N(C)C(=O)CNC(=O)[C@H]2CCCCN2C)OC(C)=O)n1
inactive: [1] 74.7% | [2] 47.5% | [3] 30.9% | [5] 24.5% | [6] 17.9%
active: [4] -63.8% | [7] 3.7% | [8] 8.98%

C=CC12CCN(CC1)C(C(O)c1ccnc3ccc(OC)cc13)C2 (configuration not stated)
inactive: [1] 91.8% | [2] 82.5% | [3] 103% | [4] 56.5% | [5] 88.9% | [6] 66.5% | [7] 60.5%
active: [8] -34.8%

CCC(CC)CC1(C)CC2(C)CCOC2OO1 (configuration not stated)
inactive: [1] 104% | [2] 97.8% | [3] 112% | [4] 109% | [5] 104% | [6] 104% | [7] 108% | [8] 93.4%

CC[C@H](C)[C@H](NC(=O)N[C@@H](C)c1ccccc1)C(=O)N(C)[C@H](C[C@@H](OC(C)=O)c1nc(C(=O)N[C@@H](Cc2ccccc2)C[C@H](C)C(=O)OC)cs1)C(C)C
inactive: [1] 50% | [2] 76.7% | [3] 10.5% | [5] 16.8% | [6] 17.5% | [8] 23.7%
active: [4] -41.7% | [7] 9.92% | [9] 2.6%

CNC(=O)Oc1cccc(C(F)(F)F)c1
inactive: [1] 109% | [2] 98.9% | [3] 108% | [4] 126% | [5] 104% | [6] 109% | [7] 107%

O=C([O][Hg][CH2]C1OCCOC1[CH2][Hg][O]C(=O)c1ccccc1)c1ccccc1 (configuration not stated)
inactive: [1] 28.7% | [3] 75.5% | [4] 93.6% | [8] 108% | [9] 107%
active: [2] -64.1% | [5] -82.4% | [6] -31.7% | [7] -95.2%

COC(=O)[C@@H](C)C[C@H](Cc1ccccc1)NC(=O)c1csc([C@@H](C[C@H](C(C)C)N(C)C(=O)[C@@H](NC(=O)[C@H]2CCCCN2C)C(C)C)OC(C)=O)n1
active: [1] 5.63% | [3] -20.5% | [4] -54.7% | [7] -21.2%
inactive: [2] 54.7% | [5] 22.9% | [6] 19.6% | [8] 12.9%

COc1ccc(Nc2ccnc3cc(Cl)ccc23)cc1CN(CCCl)CCCl
active: [1] -40.4% | [2] -7.47% | [3] -50.6% | [4] -88.3% | [5] -28.6% | [6] -10.7% | [7] -79.8% | [8] -79.5%

CN1C(=O)N[C@H]2[C@@H]3NC(=O)c4ccc(Br)n4[C@@H]3C[C@]21O
active: [2] -10.6% | [3] -47.8% | [4] -30.6% | [5] -4.51% | [6] -4.96% | [7] -17.1% | [8] -24.1% | [9] -12.8%
inactive: [1] 48.6%

CC12CCC=CC1CCC1C2CCC2(C)C(c3ccc(=O)oc3)CCC12O (configuration not stated)
active: [1] -51.5% | [2] -13.6% | [3] -65.2% | [4] -95.2% | [5] -36.7% | [6] -30.6% | [7] -64.2%

c1ccc(Nc2nc(-c3ccccc3)c[se]2)cc1
active: [2] 6.3%
inactive: [1] 97.3% | [3] 87.4% | [4] 104% | [5] 98.8% | [6] 61% | [7] 86.3% | [8] 86.5%

COc1ccc2c(c1)c(-c1nc(-c3cn(C)c4ncccc34)cs1)cn2CCN1CCOCC1
inactive: [1] 30.6% | [2] 20% | [3] 54.7% | [4] 72.9% | [5] 55.8% | [6] 13.5% | [7] 34.4% | [8] 95.6%

CCOC(=O)[C@@H](C)C[C@H](Cc1ccccc1)NC(=O)c1nc([C@@H](C[C@H](C(C)C)N(C)C(=O)[C@@H](NC(=O)[C@H]2CCCCN2C)C(C)C)OC(C)=O)sc1CCOCc1ccccc1
active: [1] 1.07% | [3] -50.9% | [4] -58.3% | [5] 6.51% | [6] 5.53% | [7] -33.7% | [8] -59.6%
inactive: [2] 24.7%
